BAZ2B block: inhibitors of human BAZ2B bromodomain; Q9UIF8; AlphaScreen BAZ2B-H3K14Ac peptide displacement; Potency, µM (doses to about 114 µM), actives largely listed as inhibitors; 4.4% of 360,000 active; also: nearly all actives have a fitted effect of over 60% in size
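Inhibition is scored as reduced AlphaScreen emission. The BAZ2B/b-H3(5-23)K14Ac complex (50 nM each) in PBS pH 7.4, 0.01% Tween-20 meets compound (up to 110 uM) for 30 min at RT before bead addition.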
Sfp inh: inhibitors of Bacillus subtilis Sfp phosphopantetheinyl transferase. 3.5% of 310,000 active. Potency, µM, usual class: inhibitors. Biochemical Sfp PPTase activity, qHTS. Q9F4F7;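 also: the enzyme is Sfp with the accession as filed and its product quenches rhodamine fluorescence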
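Compounds were incubated with enzyme (final 15 nM) for 15 min at room temperature before substrate addition started the reaction. Fluorescence at 525 nm excitation, 598 nm emission was recorded immediately and after 30 minutes.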
HP1b chromo inh: HP1-beta chromodomain-methylated histone interaction inhibition | 0.56% of 390,000 active | AID 540317 | P83916 | Potency, µM (doses to about 114 µM), actives largely listed as inhibitors | AlphaScreen HP1-beta / biotin-H3K9me3 peptide binding; also: nearly all actives have a fitted effect of over 70% in size
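AlphaScreen: HP1-beta (50 nM) preformed 30 min with biotin-H3(1-18)K9me3 peptide (50 nM) in PBS pH 7.4, 0.01% Tween-20. Compound added for 30 min at RT, then streptavidin donor/nickel chelate acceptor beads (10 ug/mL) for 30 min.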
G9a block: inhibitors of human histone lysine methyltransferase G9a | G9a H3K9 monomethylation, AlphaScreen, 2 h | Potency, µM (top dose mostly 102 µM), hits mostly inhibitors | 8.8% of 350,000 active | AID 504332; also: nearly all actives have a fitted effect of over 75% in size
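AlphaScreen detection with an anti-monomethyl H3K9 antibody quantified product after a 2 h room-temperature reaction containing 500 nM biotinylated H3K9 peptide, 20 µM SAM and 20 nM enzyme, which had been preincubated 15 min with compound.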
JMJD2A Tudor inh: inhibitors of human JMJD2A Tudor domain; O75164; AlphaScreen JMJD2A-Tudor / H3K4me3 peptide binding; Potency, µM (highest dose often 114 µM), usual class: inhibitors; 4.4% of 390,000 active; also: nearly all actives have a fitted effect of over 50% in size
L3MBTL1 block: blocks human L3MBTL1; Q9Y468; AlphaScreen L3MBTL1–H3K9me1 peptide binding; Potency, µM (doses to about 57.1 µM), most hits filed as inhibitors; 0.66% of 230,000 active; also: nearly all actives have a fitted effect of over 60% in size
Target sequence (Q9Y468 whole entry, looked up): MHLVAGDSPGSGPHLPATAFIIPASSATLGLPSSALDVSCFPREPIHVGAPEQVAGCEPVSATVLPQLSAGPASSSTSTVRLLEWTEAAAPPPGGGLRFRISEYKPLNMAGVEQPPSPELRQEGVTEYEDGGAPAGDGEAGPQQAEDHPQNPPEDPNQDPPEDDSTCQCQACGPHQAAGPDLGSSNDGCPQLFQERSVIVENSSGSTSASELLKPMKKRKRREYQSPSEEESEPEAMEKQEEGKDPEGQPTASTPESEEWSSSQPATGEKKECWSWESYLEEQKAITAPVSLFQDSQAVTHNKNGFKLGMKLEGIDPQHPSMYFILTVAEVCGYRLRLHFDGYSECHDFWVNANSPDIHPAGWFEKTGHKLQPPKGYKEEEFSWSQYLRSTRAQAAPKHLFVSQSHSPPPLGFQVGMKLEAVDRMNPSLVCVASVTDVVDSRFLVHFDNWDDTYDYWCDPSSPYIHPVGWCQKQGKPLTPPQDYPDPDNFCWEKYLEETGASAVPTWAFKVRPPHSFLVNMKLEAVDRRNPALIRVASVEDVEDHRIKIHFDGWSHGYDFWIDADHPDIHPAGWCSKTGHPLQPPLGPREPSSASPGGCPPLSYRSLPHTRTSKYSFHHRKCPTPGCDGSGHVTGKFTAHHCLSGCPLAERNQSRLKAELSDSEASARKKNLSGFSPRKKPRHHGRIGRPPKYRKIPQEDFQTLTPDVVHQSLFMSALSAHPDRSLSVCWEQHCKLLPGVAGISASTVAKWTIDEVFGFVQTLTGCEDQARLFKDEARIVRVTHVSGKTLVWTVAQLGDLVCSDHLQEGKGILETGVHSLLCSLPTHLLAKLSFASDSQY
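AlphaScreen assay: L3MBTL1 (50 nM final) was preincubated 30 min at room temperature with biotinylated H3(1-15)K9me1 peptide (75 nM final), then 30 min with library compounds; streptavidin donor and nickel chelate acceptor beads (10 ug/mL final) added, 30 min dark.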
Hits are given with their value; – = inactive; ? = inconclusive; · = no result shown; ! = not confirmed by another sample; [ ] = another dose, or the depositor's remark. Only some compounds are listed: those with a hit (about 12% of all), similar ones and a draw of the others. Calls follow the shape of the dose curve; as a rule, active = well fitted curve in the direction sought with a large enough effect; inconclusive = small, poorly fitted or top-dose-only effect, or another doubt; inactive = no such curve, though single readings can be large; an effect the other way counts as inactive or inconclusive.

SMILES	BAZ2B block	Sfp inh	HP1b chromo inh	G9a block	JMJD2A Tudor inh	L3MBTL1 block
CN1CCN(Cc2nc3c([nH]2)c(=O)[nH]c(=O)n3C)CC1	–	–	–	?	10µM	–
Cc1ccnc(NC(=S)NC(=O)c2cccs2)c1	–	–	–	–	–	–
Cc1nn(-c2ccccc2)c2c1N(CCCC(=O)NC(C)c1ccccc1)C(=O)CS2 (centres undefined)	–	·	–	–	–	·
Cc1cc(NC(=O)CN2C(=O)C(C)(C)c3ccccc32)ccc1Br	–	·	–	–	–	·
COc1cc(CNCCSc2nnnn2C)ccc1OCc1ccccc1C	–	·	–	–	–	·
Cc1ccc(OCC(=O)Nc2nnc(SCc3cc(=O)n4cccc(C)c4n3)s2)cc1	–	·	–	–	?	·
CCOC(=O)c1c(C)n(-c2ccccc2)c2ccc(OC(=O)c3ccccc3)cc12	–	·	–	–	–	·
C#CCOCCOCCOCCNc1nc(N2CCN(C(=O)C([C@@H](C)CC)n3cc(C(N)Cc4ccc(O)cc4)nn3)CC2)nc(N2CCN(C(=O)[C@H](CCC(=O)O)n3cc(C(N)[C@H](C)CC)nn3)CC2)n1 (some centres undefined)	79µM	–	–	–[12.7 µM]	?	–
COc1ccc(CCNC(=O)Cc2c(C)c3cc4c(C(C)(C)C)coc4c(C)c3oc2=O)cc1OC	–	·	–	–	–	·
C/C(=N\Nc1nccnc1Cl)c1ccc(Br)cc1	–	–	–	–	–	–
O=C(N/N=C/c1ccccc1O)c1cccc2ccccc12	–	–	–	·	–	–
CC1=C([N+](=O)[O-])C(c2ccc(Cl)cc2)NC(=O)N1C (centres undefined)	–	–	–	·	20µM	–
CCOC(=O)C1CCCN(C(=O)Cn2sc3nc(C)cc(C)c3c2=O)C1 (centres undefined)	–	1.8µM	?	1.6µM	5.6µM	·
Cc1cccc(C(=O)Nc2ccc(C(=O)N/N=C/c3ccco3)cc2)c1	·	·	?	·	44.7µM	·
O=C(c1ccccc1)N1N=C(c2ccc(F)cc2)CC1(O)C(F)(F)F (centres undefined)	–	–	–	?	–	·
O=C(CCC1N=C2c3ccccc3N=C(SCc3ccccc3F)N2C1=O)NCc1ccccc1 (centres undefined)	–	·	–	–	–	·
CCCCCCCCCn1c2c(c(=N)c3c1CCC3)CCCC2	–	45µM	–	–	–	–
COc1ccc(C2C(C(C)=O)=C(O)C(=O)N2CCCn2ccnc2)cc1 (centres undefined)	?	–	–	–[0.0925 µM]	89µM	–
Cc1ccccc1CS(=O)(=O)c1nnc([C@H](CC(C)C)NC(=O)OC(C)(C)C)o1	–	22µM	–	35µM	–	–
CCn1ncc(NC(=S)Nc2ccc(OC)c(OC)c2)c1C(N)=O	79.4µM	31.6µM	–	44.7µM	?	–
COc1ccc(Nc2nc3ccc(Cl)cc3nc2-n2nc(C)cc2C)cc1	–	·	–	–	–	·
CCN1CCN(Cc2nc3cc(NC(=O)c4cc(OC)c(OC)c(OC)c4)ccc3n2CC)CC1	–	·	–	?	–	·
CC(=O)N1CCC2(CC1)C(C#N)=C(N)Oc1c2sc2nc(C)cc(C)c12	–	–	–	11µM	–	–
Cc1ccc(-c2nc(N)sc2C)cc1	?	–	–	50µM	–	–
CCCCOc1ccc(CNC(=O)CCCN2C(=O)CSc3c2c(C)nn3-c2ccccc2)cc1	–	·	–	–	–	·
SMILES	BAZ2B block	Sfp inh	HP1b chromo inh	G9a block	JMJD2A Tudor inh	L3MBTL1 block
O=[N+]([O-])c1ccc(N/N=C/c2c[nH]c3ccccc23)c(S(=O)(=O)Nc2ccc(Cl)cc2)c1	44.7µM	–	?	?	28.2µM	·
CC1=C(C(=O)Nc2ccccc2)C(CC(C)C)n2nc(SCc3ccccc3C)nc2N1 (centres undefined)	–	·	–	?	–	·
Cc1cc(/C=C2\SC(=S)NC2=O)c(C)n1-c1ccccc1	?	–	–	45µM	14µM	–
COc1ccc(S(=O)(=O)N2CCN(Cc3cccc(F)c3)CC2)cc1	·	·	?	·	3.16µM	·
Cc1cc(C)cc(OCc2cc(=O)n3c(-c4ccccc4)csc3n2)c1	79.4µM	·	–	–	?	·
CCC(C)c1ccc(NC(=S)Nc2ccc(OC)cc2C)cc1 (centres undefined)	–	–	–	4.47µM	–	–

From PubChem BioAssay
